FMDV RLuc – Primary qHTS Assay for Foot and Mouth Disease Virus Antivirals against NCGC Sytravon and CBC Compound Libraries: Renilla Luciferase Signal; FMDV replicon cells, Renilla luciferase signal; Potency, µM (highest dose often 57.5 µM), without a hit: at the highest dose activity change, negative = inhibition, hits mostly inhibitors; 120,000 tested, 0.32% active; AID 1745857, 2022; also: nearly all actives have a fitted effect of over 55% in size
FMDV antiviral – Primary qHTS Assay for Foot and Mouth Disease Virus Antivirals against NCGC Sytravon and CBC Compound Libraries: Firefly Luciferase Signal; 120,000 tested, 0.23% active; Potency, µM (doses to about 57.5 µM), for inactives: at the highest dose activity change, negative = inhibition, most hits filed as inhibitors; FMDV antiviral cell assay, firefly luciferase signal; AID 1745856, 2022; also: nearly all actives have a fitted effect of over 60% in size
Starred values were filed as active, the others as inactive; u = inconclusive; [ ] = another dose, or the depositor's remark. Compounds with a hit are over-represented: about 0.51% of the library has one in this group of screens. Calls follow the shape of the full dose curve. % is scaled to controls: 0 for no effect and ±100 for the full control effect; potency is read from the fitted curve at half-maximal effect.

SMILES | FMDV RLuc | FMDV antiviral
CC(=O)c1c(C)[nH]c(C(=O)OC(C)c2nc(-c3ccccc3)no2)c1C (stereo not given) | 28µM* | u
N#Cc1c(NC(=O)c2ccnn2C(F)F)sc2c1CCCC2 | 3.2µM* | u
CCOC(=O)c1c(C)oc2ncn(Cc3noc(-c4cccs4)n3)c(=O)c12 | -12% | -14%
CC(NC(=O)c1nn(C)c(=O)c2ccccc12)c1ccccc1 (stereo not given) | 6% | 8%
Cc1nc(/C=C/c2ccc(Cl)cc2)sc1C(=O)O | 12% | 0.89µM*
Fc1ccccc1-c1nc(-c2cccc(Br)c2)no1 | 9% | 0%
CN(Cc1ccc(-c2ccc(Cl)cc2)o1)C(=O)CNC(=O)c1ccccc1 | u | -24%
O=C(c1ccc(-n2cnnn2)cc1)N(CCc1cccs1)Cc1cccs1 | 47% | -16%
Cc1nc(N2CCCC2)ncc1C(=O)NCc1ccc(F)cc1 | 10% | 7%
CC(=O)c1ccc(S(=O)(=O)N2CCn3cccc3C2c2ccccc2F)cc1 (stereo not given) | 32µM* | 13%
O=C(CSc1nnc(-c2c[nH]c3ccccc23)o1)N1CCCC1 | 17% | 55%
O=C(Nc1cccc(Br)c1)Nc1ccc2c(c1)N(C(=O)c1ccccc1)CC2 | 14µM* | u
O=C(COc1ccccc1)Nc1ccc(S(=O)(=O)N(Cc2ccccc2)c2ccccc2)cc1 | -5% | -10%
O=C(CSc1nc(C(F)(F)F)nc2ccccc12)NC1CCCC1 | -6% | 16%
COCCN(Cc1cc2cc(C)ccc2[nH]c1=O)C(=O)c1cccnc1 | -14% | -2%
N#Cc1cccnc1N1CCN(C(C(=O)O)c2c[nH]c3cc(Cl)ccc23)CC1 (stereo not given) | -15% | -17%
COc1ccc(N2CCN(S(=O)(=O)c3csc(C(N)=O)c3)CC2)cc1 | -15% | -8%
CCc1ccc(C(=O)Nc2ccc3oc(C)nc3c2)cc1 | 10µM* | -18%
CCNc1cc(C)nc(Nc2ccc(NC(=O)c3ccccc3F)cc2)n1 | 28µM* | u
CCCCN(CC)C(=O)C1CCCN(c2ncnc3onc(C)c23)C1 (stereo not given) | u | -28%
NC(=S)NCc1ccccc1Cl | 2% | 11%
CCC(CC)C(=O)Nc1nnc(SCc2cc(=O)c3ccccc3[nH]2)s1 | 8.9µM* | 13µM*
Cc1ccc(NC(=O)N2CCN(c3cc(-c4noc(C)n4)ccc3C)CC2)c(C)c1 | -4% | 11%
COc1ccc(Cl)cc1-n1c(/C=C/c2cccc3ccccc23)nc2ccccc2c1=O | 24% | -23%
CC1=C(C#N)C(c2cc(Br)ccc2OC(F)F)C(C#N)=C(C)N1 | 28µM* | u
SMILES | FMDV RLuc | FMDV antiviral
O=C(CN1C(=O)c2ccccc2S1(=O)=O)c1ccc(-c2ccc(Br)cc2)cc1 | -10% | 33%
COc1ccc(-c2cc(C(F)(F)F)nc(NCc3ccccc3)n2)cc1 | 4µM* | u
CSc1ncc(Cl)c(C(=O)N(Cc2ccc(C)cc2)C2CCS(=O)(=O)C2)n1 (stereo not given) | 19% | -14%
CCN1CCN(c2oc(-c3ccc(S(=O)(=O)N4CCOCC4)cc3)nc2C#N)CC1 | -15% | 7%
CCc1ccc(NC(=O)c2sc3nc4c(cc3c2N)CN(C(C)C)CC4)cc1 | 25µM* | 0%
CCOc1ccc2nc(SCC(=O)N3CCN(S(=O)(=O)c4ccccc4)C3C(C)C)[nH]c2c1 (stereo not given) | u | 25µM*
CC(=O)OC1CCC2(/C=N/O)[C@H]3CCC4(C)C(C5=CC(=O)OC5)CCC4(O)[C@@H]3CCC2(O)C1 (stereo not given in full) | 1µM* | 0.79µM*
COc1cc(OC)c(NC(=O)CCc2c(C)nc3cc(-c4ccccc4OC)nn3c2C)cc1Cl | 4% | -19%
O=C(CN1CCCCCC1)NCCc1c[nH]c2ccccc12 | -5% | 10%
Cc1nn(Cc2ccc(F)cc2)c(C)c1NC(=O)c1cc(-c2cccs2)on1 | u | 35µM*
CCN1CCN(c2oc(-c3ccc(F)cc3)nc2C#N)CC1 | 3% | 22%
COc1ccc(/C=C(/C#N)c2nc3ccccc3[nH]2)cc1 | 213% | 145%
CCOCc1cccc(CN)c1 | -1% | 13%
COc1ccc(-c2c(C)oc3cc(OS(=O)(=O)c4ccc(C)cc4)ccc3c2=O)cc1 | 2.2µM* | 3.2µM*
COC(=O)c1ccc(CO/N=C/c2ccc(Cl)cc2Cl)cc1 | 9% | 7.9µM*
CCOC(=O)C1=C(Nc2ccccc2)O/C(=C\c2ccc(OC(F)F)cc2OC(F)F)C1=O | u | 10µM*
O=C(Nc1ccncc1)c1cccc(OCc2ccc(F)cc2)c1 | 6.3µM* | u
Cc1ccc(C)c(-c2csc(Nc3ccc(S(N)(=O)=O)cc3)n2)c1 | 18µM* | u
CCOc1ccc(NC(=O)c2cccc(CN3CCCC3=O)c2)cc1 | -3% | 73%
CCOc1ccc2nc(SCC(=O)N(Cc3ccccc3)C3CCS(=O)(=O)C3)[nH]c2c1 (stereo not given) | 5% | 2%
CCN(CC)c1cc(C)nc(Nc2ccc(NS(=O)(=O)c3ccc(OC)c(OC)c3)cc2)n1 | -61% | u
Cc1c(O)ccc2c(CSc3nnc(N4CCCC4)s3)cc(=O)oc12 | 7% | 9%
Cc1cc(C)c2oc(C(=O)N(Cc3cccs3)c3ccccn3)cc(=O)c2c1 | 44% | -7%
CCc1ccc(-c2nc(COC(=O)c3c(C)nsc3N)cs2)cc1 | 1.4µM* | u
CN(C)c1cc2c(cc1NC(=O)c1cccs1)n(C)c(=O)c(=O)n2C | 83% | 90%
SMILES | FMDV RLuc | FMDV antiviral
CCOCN(C(=O)Cn1c(C)nc2ccccc21)c1c(C)cccc1CC | -5% | -5%
COc1ccc(CCNc2nccn(-c3ccc(C)c(C)c3)c2=O)cc1OC | 7.9µM* | u
Cc1ccc(NC(=O)Cc2coc3ccc(C(C)C)cc23)cc1Cl | -19% | u
CCN1CCN(C(C(=O)O)c2c[nH]c3ccc(NC(=O)c4ccccc4)cc23)CC1 (stereo not given) | -8% | 14%
CCc1ccccc1Nc1nc(-c2c(C)nc3sccn23)cs1 | u | -25%
COc1ccc(CC(=O)Nc2ccc3nc(Nc4ccc(OC)cc4)cc(C)c3c2)cc1 | 0% | u
NNc1ccc(S(=O)(=O)O)cc1 | 16% | 5%
Cc1ccc(/C(=N/O)c2oc3ccc4c(C)cc(=O)oc4c3c2-c2ccccc2)cc1 | 6%[1.06 µM] | u
COc1ccc(C(=O)NCC2COc3ccccc3O2)cc1OC (stereo not given) | 34% | 69%
O=C(/C=C/c1ccc2ccccc2n1)NCc1ccccc1 | u | 14%
CCOc1ccc(C(=O)Nc2nc(C)cs2)cc1OC | 4% | 1%
O=C(COc1c(Cl)cccc1Cl)Nc1cccc2cccnc12 | -4% | -4%
CCN(c1ccc(NC(=O)c2ccc3nc[nH]c3c2)cc1)C(C)C | 32% | 209%
c1ccc(CNCC(c2ccccc2)N2CCCC2)cc1 (stereo not given) | -13% | -4%
CCC(Oc1ccccc1F)C(=O)Nc1ccccc1Cl (stereo not given) | -5% | -4%
O=C(Nc1ccncc1)c1ccc(-c2ccccc2)cc1 | 3.2µM* | -11%
CCCCOc1ccc(C(=O)NCCS(=O)(=O)N2CCN(c3ccccc3OC)CC2)cc1 | u | 18µM*
CC(C)=CC(=O)Nc1ccc(OC2CCCC2)cc1 | 10% | 0%
CCc1c(C)sc2c1CCN(Cc1ccccc1)C2c1ccccc1 (stereo not given) | 13µM* | u

High-throughput results (PubChem BioAssay)
